{
  "source": "PubChem BioAssay (NCI)",
  "note": "Values joined by “and” are separate entries in the source; they are usually repeats but may differ in a detail not shown here. Equal values may be shown once. About 83,000 compounds went through this panel and 20% of them were active in at least one assay; those are over-represented in the sample as a whole.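 Cells were grown in 96-well plates and exposed to the test compound at a single concentration for 48 hours; results are reported as percent growth, with values below 10 considered active.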 Active and inactive are the calls of the source.",
  "data": [
    {"tested_on": "SN12C renal", "assay": "NCI-60 one-dose screen, 48 h (100 = growth as untreated, 0 = no growth, -100 = all killed)", "conditions": "100 µM", "values": [
      {"compound": "COc1ccc(C(=O)/C=C/c2ccc(OCc3cccc(C(F)(F)F)c3)c(OC)c2)cc1OC", "growth": "17% (inactive)"},
      {"compound": "CCN(Cc1ccccc1)c1ccc(/C=C2\\COc3ccccc3C2=O)cc1", "growth": "53.2% (inactive)"},
      {"compound": "COc1ccc(C(=O)/C=C/c2ccc(OCc3ccc(Cl)cc3)cc2)cc1OC", "growth": "28.5% (inactive)"},
      {"compound": "CC(=O)/C=C/c1ccc(OCc2ccc(C(C)(C)C)cc2)cc1", "growth": "28.1% (inactive)"},
      {"compound": "O=C(/C=C/c1cccc(Oc2ccc(Cl)cc2)c1)c1ccccc1", "growth": "-63.7% (active)"},
      {"compound": "CC(=O)/C=C/c1ccc(OCc2ccc(Cl)cc2)cc1", "growth": "48.6% (inactive)"},
      {"compound": "CC(=O)/C=C/c1ccc(N(CCO)Cc2ccc(C(C)(C)C)cc2)cc1", "growth": "-86.4% (active)"},
      {"compound": "CC(=O)/C=C/c1ccc(N(C)Cc2ccc(C(C)(C)C)cc2)cc1", "growth": "-81.1% (active)"}
    ]},
    {"tested_on": "UO-31 renal", "assay": "NCI-60 one-dose screen, 48 h (100 = growth as untreated, 0 = no growth, -100 = all killed)", "conditions": "10 µM", "values": [
      {"compound": "COc1ccc(C(=O)/C=C/c2ccc(OCc3cccc(C(F)(F)F)c3)c(OC)c2)cc1OC", "growth": "67.2% (inactive)"},
      {"compound": "CCN(Cc1ccccc1)c1ccc(/C=C2\\COc3ccccc3C2=O)cc1", "growth": "83.8% (inactive)"},
      {"compound": "COc1ccc(C(=O)/C=C/c2ccc(OCc3ccc(Cl)cc3)cc2)cc1OC", "growth": "85.8% (inactive)"},
      {"compound": "CC(=O)/C=C/c1ccc(OCc2ccc(C(C)(C)C)cc2)cc1", "growth": "68.6% (inactive)"},
      {"compound": "O=C(/C=C/c1cccc(Oc2ccc(Cl)cc2)c1)c1ccccc1", "growth": "86.2% (inactive)"},
      {"compound": "CC(=O)/C=C/c1ccc(OCc2ccc(Cl)cc2)cc1", "growth": "91.4% (inactive)"},
      {"compound": "CC(=O)/C=C/c1ccc(N(CCO)Cc2ccc(C(C)(C)C)cc2)cc1", "growth": "47.2% (inactive)"},
      {"compound": "CC(=O)/C=C/c1ccc(N(C)Cc2ccc(C(C)(C)C)cc2)cc1", "growth": "78.5% (inactive)"}
    ]},
    {"tested_on": "UO-31 renal", "assay": "NCI-60 one-dose screen, 48 h (100 = growth as untreated, 0 = no growth, -100 = all killed)", "conditions": "10 µM unless noted", "values": [
      {"compound": "CN(C)CCCn1c2nc(=O)[nH]c(=O)c-2nc2cc(Cl)c(Cl)cc21", "growth": "80.9% (inactive)"},
      {"compound": "C=C(CNCCc1ccc(O)cc1)[C@@H]1CC[C@]2(CO)CC[C@]3(C)[C@H](CC[C@@H]4[C@@]5(C)CCC(NCCc6ccc(O)cc6)C(C)(C)[C@@H]5CC[C@]43C)[C@@H]12", "note": "(stereo not given in full)", "growth": "-93.7% (active)"},
      {"compound": "O=C1/C(=C/c2cn(-c3ccccc3)nc2-c2ccccc2)SC(=S)N1c1ccc(Cl)cc1", "growth": "65.7% (inactive)"},
      {"compound": "CCCNNC(=O)/C=C/c1ccc(CNCCc2c(C)[nH]c3ccccc23)cc1", "growth": "13.8% [2.5 µM] (inactive)"},
      {"compound": "C=CCNC(=O)Cc1c(-c2ccc(OC)cc2)oc2c(OC)c3c(c(OC)c12)OCO3", "growth": "80.8% (inactive)"},
      {"compound": "CC1=C2[C@@H](CC1)[C@]1(C)O[C@@](C(C)C)(C[C@H]1OC(=O)CO)[C@H]2OC(=O)C1CC1c1ccccc1", "note": "(stereo not given in full)", "growth": "54.2% (inactive)"},
      {"compound": "O=C([C@H]1C[C@H]1c1ccc(S(F)(F)(F)(F)F)cc1)N1CCN(c2cc(Cl)ccc2C(F)(F)F)CC1", "growth": "67.8% (inactive)"},
      {"compound": "O=C(Cc1ccc(F)cc1)c1ccccc1", "growth": "95.6% (inactive)"},
      {"compound": "COc1cc2cc(NCc3ccncc3)nc(C)c2cc1OC", "growth": "89.8% (inactive)"},
      {"compound": "CN1Cn2c(ccc2C(F)(F)F)C(=O)CS1(=O)=O", "growth": "82.9% (inactive)"},
      {"compound": "O=C1C=C(Nc2ccccc2)c2ncccc2C1=O", "growth": "-98.6% (active)"},
      {"compound": "C=C1C(=O)O[C@H]2[C@H]1CC/C(COC(=O)NCc1ccc(Cn3c(=O)sn(CCCI)c3=O)cc1)=C\\CC[C@@]1(C)O[C@@H]21", "growth": "-30.1% (active)"},
      {"compound": "COc1ccc(Cn2cc(C(=O)Nc3cccnc3Nc3ccccc3)nn2)cc1", "growth": "70.9% (inactive)"},
      {"compound": "NNCCc1ccccc1", "growth": "77.5% (inactive)"},
      {"compound": "CCN(CC)CC#CCOC(=O)[C@]1(C)CCC[C@]2(C)c3ccc(C(C)C)cc3CC[C@@H]12", "growth": "65% (inactive)"},
      {"compound": "COc1cc2c(cc1OCCCOC1=C=C=C(c3ccc4c(c3)c3cc(-c5ccc(OCCCOc6cc7c(cc6OC)C(=O)N6CCC[C@H]6C=N7)cc5)ccc3n4S(=O)(=O)c3ccc(C)cc3)C=C1)N=C[C@@H]1CCCN1C2=O", "growth": "39.1% (inactive)"},
      {"compound": "O=C(CCl)N(O)c1ccc(/C=C/c2ccccc2)cc1", "growth": "66.4% (inactive) and 65.2% (inactive)"},
      {"compound": "COc1cc(/C=C/C(=O)c2ccc(NC(=O)CSc3nnc(-c4cc(-c5ccccc5)nc5ccccc45)n3-c3ccccc3)cc2)cc(OC)c1OC", "growth": "87.7% (inactive)"},
      {"compound": "Nc1[nH]nc(Nc2ccccc2)c1-c1nc2ccccc2s1", "growth": "18.8% (inactive)"},
      {"compound": "C[C@]12CCc3c(ccc4cc(O)ccc34)[C@@H]1C[C@H](O)[C@@H]2O", "growth": "85.3% (inactive)"},
      {"compound": "Cn1cc(-c2csc(-c3cn(CCOC(N)=O)c4ccccc34)n2)c2cccnc21", "growth": "79.6% (inactive)"},
      {"compound": "C=C(CN1CC=CCC1)[C@@H]1CC[C@]2(COC(C)=O)CC[C@]3(C)[C@H](CC[C@@H]4[C@@]5(C)CC[C@H](O)C(C)(C)[C@@H]5CC[C@]43C)[C@@H]12", "growth": "89.4% (inactive)"},
      {"compound": "C/C=C(/C)C(=O)O[C@@H]1CC(C)(C)CC2C34OC(=O)[C@@]21CC[C@@]3(C)[C@]1(C)CCC2C(C)(C)C(=O)CC[C@]2(C)C1C[C@@H]4Cl", "note": "(stereo not given in full)", "growth": "84.2% (inactive)"},
      {"compound": "CC1=CC=C(NC(=O)/C=C/c2ccccc2)CC1Nc1nccc(-c2cccnc2)n1", "note": "(stereo not given)", "growth": "65.2% (inactive)"},
      {"compound": "COc1ccc(-c2[nH]c3ccccc3c2-c2ccc(OC)cc2)cc1", "growth": "67.7% (inactive)"},
      {"compound": "CC[C@]12CN3CCc4c([nH]c5ccccc45)[C@@](C(=O)OC)(c4cc5c(cc4OC)N(C)[C@H]4[C@@](O)(C(=O)OC)[C@H](OC(C)=O)[C@]6(CC)C=CCN7CC[C@]54[C@@H]76)CC(C3)[C@H]1O2", "note": "(stereo not given in full)", "growth": "32.8% (inactive)"},
      {"compound": "CCCCC1=C(Br)C(=O)c2nc(C)ccc2C1=O", "growth": "70.8% (inactive)"},
      {"compound": "Nc1ncc(-c2ccc3ncnc(N4CCc5ccc(Cl)cc54)c3c2)cc1C(F)(F)F", "growth": "-12% (active)"},
      {"compound": "COc1ccc(-c2nnc3n(C)c(=O)c4ccccc4n23)cc1O", "growth": "52.7% (inactive)"}
    ]}
  ]
}
